# Test results taken from PubChem BioAssay AID1347383 (Zoeller Lab, School of Medicine, Boston University, 2020).
# Calls of active or inactive are those of the source.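 Rule for the calls: active = cell survival after UV exposure 2 SD above solvent-only control wells at 10 µM, confirmed on one or two repeats; inactive = the rest.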
# Experiment: cell survival after pyrene fatty acid photosensitization – ZR-82 cells, Analyticon library, screen 2, phospholipid biosynthesis inhibitor project, primary screen (AID 1347383);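 note: survival reflects blocked phospholipid synthesis cutting uptake of the phototoxic fatty acid; compound and fatty acid exposure 3 h then viability read next day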
# Conditions: ZR-82 CHO cells, pyrene-fatty acid UV killing, CellTiter Blue; at 10 µM; peroxisome-deficient CHO-K1 variant; with DGAT-1, DGAT-2 and ACAT inhibitors
row,Structure (SMILES),outcome
1,O=C(O)CCC1OC(=O)C(O)=C1c1ccccc1 (stereo not given),inactive
2,O=C1CC2OC(C(O)c3ccccc3)C(O1)C2O (stereo not given),inactive
3,C=C(C(=O)O)[C@@H]1CC[C@H](C)[C@@H]2CC(=O)C(C)=C2C1,inactive
4,O=c1c(-c2ccc(O)cc2O)coc2cc(O)cc(O)c12,inactive
5,COC(=O)c1ccccc1O[C@@H]1O[C@H](CO)[C@@H](O)[C@H](O)[C@H]1O[C@@H]1O[C@@H](C)[C@H](O)[C@@H](O)[C@H]1O,inactive
